Where “and” joins values, the source holds several entries; their conditions need not be identical. Equal values may be shown once. Results filed as inconclusive are left out. Some structures have more than one record in an assay (separate samples or runs), and their calls can disagree. Calls of active or inactive are those of the source. How the source made its calls, unless noted: active means hit-call score of the fitted dose curve at least 0.9, where 1 is the maximum; inconclusive means response in the unintended direction; inactive means score below 0.9.
target: Estrogen receptor (Homo sapiens) (UniProt P03372); assay: CCTE_Deisenroth_AIME_384WELL_LUC_Active: CCTE's 384-well Estrogen Receptor Transactivation Assay with AIME metabolic competence (ERTA luciferase; metabolism positive), Deisenroth Lab (AID 2284030)
Sequence (P03372 whole entry, looked up): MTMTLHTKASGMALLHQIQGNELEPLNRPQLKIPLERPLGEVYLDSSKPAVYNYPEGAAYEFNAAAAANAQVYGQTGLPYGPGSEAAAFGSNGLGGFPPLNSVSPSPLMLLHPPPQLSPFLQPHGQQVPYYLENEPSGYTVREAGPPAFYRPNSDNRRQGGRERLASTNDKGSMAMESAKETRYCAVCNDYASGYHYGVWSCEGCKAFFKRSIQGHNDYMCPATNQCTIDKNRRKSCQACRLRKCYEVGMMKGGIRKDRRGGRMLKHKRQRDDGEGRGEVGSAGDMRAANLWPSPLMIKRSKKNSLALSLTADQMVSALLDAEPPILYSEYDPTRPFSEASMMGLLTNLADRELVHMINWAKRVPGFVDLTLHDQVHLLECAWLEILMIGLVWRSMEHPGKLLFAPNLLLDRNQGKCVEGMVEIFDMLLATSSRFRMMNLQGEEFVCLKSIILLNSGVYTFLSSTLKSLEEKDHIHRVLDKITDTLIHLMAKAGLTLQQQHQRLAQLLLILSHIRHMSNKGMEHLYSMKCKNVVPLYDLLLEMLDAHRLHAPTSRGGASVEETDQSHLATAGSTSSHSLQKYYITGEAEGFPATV
In short: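 Test chemicals (10-point series, 0.002 - 200 uM) were preincubated 2 hours with alginate-immobilized phenobarbital/beta-naphthoflavone-induced male Sprague Dawley rat liver S9; conditioned medium then went onto VM7Luc4E2 breast cells for 24 hour. Luciferase gain-of-signal fitted relative to 17beta-estradiol.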

Structure (SMILES)	outcome	AC50
COCC(C)N(C(=O)CCl)c1c(C)csc1C (centres undefined)	inactive	
CC(C)N1C(=O)c2ccccc2NS1(=O)=O	inactive	
O=C(Nc1ccccc1-c1ccc(Cl)cc1)c1cccnc1Cl	inactive	
O=c1n(Cl)c(=O)n(Cl)c(=O)n1Cl	inactive	
CNC(=O)N(C)c1nnc(C(C)(C)C)s1	inactive	
COC(=O)NC(=S)Nc1ccccc1NC(=S)NC(=O)OC	inactive	
COc1cc(OC)nc(NC(=O)NS(=O)(=O)c2ncccc2OCC(F)(F)F)n1	inactive	
N#Cc1c(Cl)cccc1Cl	inactive	
COCc1cnc(C2=NC(C)(C(C)C)C(=O)N2)c(C(=O)O)c1 (centres undefined)	inactive	
CCOP(=O)(OCC)Oc1nc(Cl)c(Cl)cc1Cl	inactive	
CCOC(=O)C(C)OC(=O)c1cc(Oc2ccc(C(F)(F)F)cc2Cl)ccc1[N+](=O)[O-] (centres undefined)	inactive	
CC(C)=CC1C(C(=O)OCc2coc(Cc3ccccc3)c2)C1(C)C (centres undefined)	inactive	
Cc1cc(C)nc(Nc2ccccc2)n1		93.3 µM (active)
COP(=S)(OC)Oc1ccc([N+](=O)[O-])c(C)c1	inactive	
C=C(C)CN(CC)c1c([N+](=O)[O-])cc(C(F)(F)F)cc1[N+](=O)[O-]	inactive	
COP(=S)(OC)SCn1nnc2ccccc2c1=O	inactive	
Nc1c(Cl)c(Cl)nc(C(=O)O)c1Cl		41.7 µM (active)
CCSC(=O)N1CCCCCC1	inactive	
CN=C=S	inactive	
CCOP(=S)(OCC)Oc1nc(Cl)n(C(C)C)n1	inactive	
CC1(C)CON(Cc2ccccc2Cl)C1=O	inactive	
CC1(C)C(C=C(Cl)Cl)C1C(=O)OC(C#N)c1cccc(Oc2ccccc2)c1 (centres undefined)		40.8 µM (active)
CS(=O)(=O)c1cc(C(F)(F)F)ccc1C(=O)c1cnoc1C1CC1	inactive	
CCCC(=NOCC)C1=C(O)CC(CC(C)SCC)CC1=O (centres undefined)	inactive	
Cc1ccc(N=CN(C)C=Nc2ccc(C)cc2C)c(C)c1	inactive	
CC(C)N1C(=O)N(c2ccccc2)CSC1=NC(C)(C)C	inactive	
Nc1cnn(-c2ccccc2)c(=O)c1Cl	inactive	

test system: not listed separately; assay: CCTE_Shafer_MEA_dev_firing_rate_mean: CCTE's Neural Network Formation Assay for Mean Firing Rate, Shafer Lab (AID 2284031; active means hit-call score of the fitted dose curve at least 0.9, where 1 is the maximum; inactive means score below 0.9;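 on AC50: curve fitted for loss of firing so AC50 reflects decreased mean firing rate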)
In short: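 Extracellular spike frequency, AUC over DIV 5–12 recordings, in rat cortical neuron MEA cultures dosed from plating; loss direction vs DMSO.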

Structure (SMILES)	AC50	outcome
O=C(Nc1ccccc1-c1ccc(Cl)cc1)c1cccnc1Cl	4.96 µM (active)	inactive
CCOP(=O)(OCC)Oc1nc(Cl)c(Cl)cc1Cl		inactive
CCOC(=O)C(C)OC(=O)c1cc(Oc2ccc(C(F)(F)F)cc2Cl)ccc1[N+](=O)[O-] (centres undefined)		inactive
CC(C)=CC1C(C(=O)OCc2coc(Cc3ccccc3)c2)C1(C)C (centres undefined)		inactive
COP(=S)(OC)Oc1ccc([N+](=O)[O-])c(C)c1		inactive
C=C(C)CN(CC)c1c([N+](=O)[O-])cc(C(F)(F)F)cc1[N+](=O)[O-]	12.8 µM (active)	
COP(=S)(OC)SCn1nnc2ccccc2c1=O		inactive
CCSC(=O)N1CCCCCC1		inactive
CC1(C)C(C=C(Cl)Cl)C1C(=O)OC(C#N)c1cccc(Oc2ccccc2)c1 (centres undefined)	2.98 µM (active)	inactive
CS(=O)(=O)c1cc(C(F)(F)F)ccc1C(=O)c1cnoc1C1CC1		inactive

test system: not listed separately; assay: CCTE_Shafer_MEA_dev_per_burst_spike_percent: CCTE's Neural Network Formation Assay for Percent of Spikes in a Burst, Shafer Lab (AID 2284032; active means hit-call score of the fitted dose curve at least 0.9, where 1 is the maximum; inactive means score below 0.9;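 on AC50: fitted as a decrease in burst spike percentage below DMSO baseline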)
In short: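 Value is trapezoidal AUC over recordings on days 5, 7, 9 and 12 of the well-mean fraction of spikes falling in single-electrode bursts; rat cortical cultures exposed continuously from plating, treatment renewed DIV 5 and 9, fitted downward against DMSO.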

Structure (SMILES)	AC50	outcome
O=C(Nc1ccccc1-c1ccc(Cl)cc1)c1cccnc1Cl	9.36 µM (active)	inactive
CCOP(=O)(OCC)Oc1nc(Cl)c(Cl)cc1Cl	1.39 µM (active) and 15 µM (active)	inactive
CCOC(=O)C(C)OC(=O)c1cc(Oc2ccc(C(F)(F)F)cc2Cl)ccc1[N+](=O)[O-] (centres undefined)		inactive
CC(C)=CC1C(C(=O)OCc2coc(Cc3ccccc3)c2)C1(C)C (centres undefined)		inactive
COP(=S)(OC)Oc1ccc([N+](=O)[O-])c(C)c1		inactive
C=C(C)CN(CC)c1c([N+](=O)[O-])cc(C(F)(F)F)cc1[N+](=O)[O-]	18.6 µM (active)	
COP(=S)(OC)SCn1nnc2ccccc2c1=O		inactive
CCSC(=O)N1CCCCCC1		inactive
CC1(C)C(C=C(Cl)Cl)C1C(=O)OC(C#N)c1cccc(Oc2ccccc2)c1 (centres undefined)	10 µM (active)	inactive
CS(=O)(=O)c1cc(C(F)(F)F)ccc1C(=O)c1cnoc1C1CC1		inactive

target: Estrogen receptor (Homo sapiens) (UniProt P03372); assay: CCTE_Deisenroth_AIME_384WELL_LUC_Inactive: CCTE's 384-well Estrogen Receptor Transactivation Assay without AIME metabolic competence (ERTA luciferase; metabolism negative), Deisenroth Lab (AID 2284038);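 further: VM7Luc4E2 breast cells given medium preincubated 2 h with S9-free microspheres; hits raise estrogen receptor luciferase signal so potencies reflect agonists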
In short: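 Metabolism-negative mode: AIME lids stamped in alginate-water, no hepatic S9. 2 h chemical incubation → medium onto VM7Luc4E2 ERTA, 24 h. Readout luciferase luminescence; gain-of-signal fit vs 17beta-estradiol. Conc. 0.002 - 200 uM.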

Structure (SMILES)	outcome	AC50
COCC(C)N(C(=O)CCl)c1c(C)csc1C (centres undefined)	inactive	
CC(C)N1C(=O)c2ccccc2NS1(=O)=O	inactive	
O=C(Nc1ccccc1-c1ccc(Cl)cc1)c1cccnc1Cl	inactive	
O=c1n(Cl)c(=O)n(Cl)c(=O)n1Cl	inactive	
CNC(=O)N(C)c1nnc(C(C)(C)C)s1	inactive	
COC(=O)NC(=S)Nc1ccccc1NC(=S)NC(=O)OC	inactive	
COc1cc(OC)nc(NC(=O)NS(=O)(=O)c2ncccc2OCC(F)(F)F)n1	inactive	
N#Cc1c(Cl)cccc1Cl	inactive	
COCc1cnc(C2=NC(C)(C(C)C)C(=O)N2)c(C(=O)O)c1 (centres undefined)	inactive	
CCOP(=O)(OCC)Oc1nc(Cl)c(Cl)cc1Cl	inactive	
CCOC(=O)C(C)OC(=O)c1cc(Oc2ccc(C(F)(F)F)cc2Cl)ccc1[N+](=O)[O-] (centres undefined)	inactive	
CC(C)=CC1C(C(=O)OCc2coc(Cc3ccccc3)c2)C1(C)C (centres undefined)	inactive	
Cc1cc(C)nc(Nc2ccccc2)n1	inactive	
COP(=S)(OC)Oc1ccc([N+](=O)[O-])c(C)c1	inactive	
C=C(C)CN(CC)c1c([N+](=O)[O-])cc(C(F)(F)F)cc1[N+](=O)[O-]	inactive	
COP(=S)(OC)SCn1nnc2ccccc2c1=O	inactive	
Nc1c(Cl)c(Cl)nc(C(=O)O)c1Cl		14.3 µM (active)
CCSC(=O)N1CCCCCC1	inactive	
CN=C=S	inactive	
CCOP(=S)(OCC)Oc1nc(Cl)n(C(C)C)n1	inactive	
CC1(C)CON(Cc2ccccc2Cl)C1=O		73.1 µM (active)
CC1(C)C(C=C(Cl)Cl)C1C(=O)OC(C#N)c1cccc(Oc2ccccc2)c1 (centres undefined)		57.9 µM (active)
CS(=O)(=O)c1cc(C(F)(F)F)ccc1C(=O)c1cnoc1C1CC1	inactive	
CCCC(=NOCC)C1=C(O)CC(CC(C)SCC)CC1=O (centres undefined)	inactive	
Cc1ccc(N=CN(C)C=Nc2ccc(C)cc2C)c(C)c1	inactive	
CC(C)N1C(=O)N(c2ccccc2)CSC1=NC(C)(C)C	inactive	
Nc1cnn(-c2ccccc2)c(=O)c1Cl	inactive	

From PubChem BioAssay (EPA / NIEHS)
